Here are results for 22 sequences from the supplement of paper PMC6555819.

This assay concerns PXR:RXRa (NR concentration 270 nM, RXRa partner concentration 90 nM). The experiment in a line: PBM binding z-score (relative to random genomic background probes); higher = stronger binding; sequences stand for … in GC…GCGATTGACAGCGTAGAATGAAGG
The procedure, abridged:
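Custom Agilent 4×180K protein-binding microarrays carried double-stranded probes, each with a 34-nt variable region. These regions held direct-repeat seeds, single-nucleotide variants, half-site ablations and random human genomic background sequences. Ligand-free nuclear receptor dimers were incubated on the arrays for 1 h, antibodies against each partner (one per run) detected binding, and scanned fluorescence was regression-normalized. Binding z-scores take the random background probes as reference.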
The sequence TCTTGTAGATCAAGCAGGTTAGGAAAGCCTGAGT returned a PBM binding z-score of -0.00169. With ATCTCTAGGTAGAGTTCAGTGAAAGATCGATAGA, the PBM binding z-score worked out at 2.52. To GCTTGTAGAGCAAGGTTAAGAAAGACTAAGCTAA belongs 0.206. To CAAACTAGGTCAAATGTCAAAGTCGAGCCAACCA belongs 3.16; to TCATATAGGTATAGGTGAAAGTCGAACGATATGA, 0.316; to CAAACTAGGTCAAGAGATCAAAGTCCGCTTCCCG, 1.51. Sequence CCTGCTAGGTCAATCGTCAGCTAAAGCAGCTCGC came in with a PBM binding z-score of 0.842. Sequence CGTCAAAGTTCAAGGTAACGTGACAGAAAGCAGC came in with a PBM binding z-score of 4.21. The sequence ATCGAAACGTCGAGGTGAGTATAGAGAAAGGGAA displayed a PBM binding z-score of -0.126. AGCGAAAGGTCGTGAGGTGAGTATACAGAAAGGC: the PBM binding z-score worked out at 2.81. Take CGAACTAGGGCATTGACAGGACAGTGAATAGTAA: the PBM binding z-score is -0.229. As for CGGACTGGGGCAAGGTTACCATAACGCACAGCCA, the figure is 0.516; as for AGCATGAGGTTACCAAAGATCAGGGAAACGCTTG, 1.38.

In turn, CTAGCAAGGTGAACAAGGTCGTTGATTACTATTC showed a PBM binding z-score of 2.46. In turn, CTACTAAGGTGAACAAGGTCGTTGATTACTATTC registered a PBM binding z-score of 3.22. As for CGTCCAAGGTCAAAGTTCAGTGAAGAGATGACGG, the figure is 6.59.

TCTTGTAGATCAATAGAGGGTAAGAAAGTGCGCT yielded a PBM binding z-score of 0.854. As for ATCGAAAGGTCGTGAGGTGCGTATACAGAAAGGC, the figure is 2.98; as for CCTATTAGTTGAGCATAAGGGCAACCGAAGCTCG, 0.18. TCTTGTAGATCAACAGGAGGTTAAAAAAGATCGA: the PBM binding z-score is 0.969. As for TGAATGAGGTTAAAGTTCAGGGAACGTGGCGTCG, the PBM binding z-score worked out at 5.23.

ATCTCTAGGTAAGACTCAATTCAGTGAAGAACGC showed a PBM binding z-score of -0.0296.
